This is an account of results in PubChem BioAssay.

A short description of assay [1]: optical density shifts of acrAB sulA E. coli – strain DRC41, OD650, 48 h, E. coli filamentation inducer project, primary screen (AID 1152).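 Note: E. coli MC1000 strain DRC41 lacking acrAB efflux pump and sulA.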 Conditions: higher = more signal, called active from +8 up or from −8 down.
The nature of assay [2]: probe aLefty1 binding on compound microarray – biochemical, small-molecule microarray, 635/667 nm fluorescence, primary screen (AID 1153).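 Note: score merges spot fluorescence with signal-to-noise ratio from the scanned slide images.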 The following applies: higher = more signal.
A short description of assay [3]: plasmodial surface anion channel blockers, osmotic lysis – cell-based, P. falciparum Indochina, OD700, 1 h, primary screen (AID 1154). Conditions: P. falciparum Indochina infected RBC osmotic lysis, higher = more signal, called active from +8 up or from −8 down.
A short description of assay [4]: plasmodial surface anion channel blockers, osmotic lysis – cell-based, P. falciparum Indochina, OD700, 2 h, primary screen (AID 1155).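 Note: lysis reports solute entry through the parasite surface anion channel PSAC.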 Conditions: P. falciparum Indochina infected erythrocytes, higher = more signal, called active from +8 up or from −8 down.
A short description of assay [5]: changes in parasitized red cell lysis, either direction – P. falciparum Indochina, OD700, 3 h, PSAC antagonist project, primary screen (AID 1156). The following applies: P. falciparum-infected erythrocytes, osmotic lysis, higher = more signal, called active from +8 up or from −8 down.
The nature of assay [6]: plasmodial surface anion channel blockers, osmotic lysis – cell-based, P. falciparum Indochina, OD700, 18 h, primary screen (AID 1157). The following applies: P. falciparum Indochina infected erythrocytes, osmotic lysis OD700, 18 h; higher = more signal, called active from +8 up or from −8 down.
A short description of assay [7]: S6 kinase pathway phospho-S6 level changes – cell-based, A549, cytoblot, luminescence, serum-stimulated, primary screen (AID 1158).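 Note: serum-stimulated A549 lung adenocarcinoma cells; signal is phosphorylated S6 detected by cytoblot immunostaining with HRP secondary.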 Conditions: 5 h, higher = more signal.
The target in assay [8] is NADPH oxidase 2 (Homo sapiens) (UniProt P04839). In words: compounds shifting NOX2 Amplex Red fluorescence – cell-based, HEK293-NOX2, PMA-stimulated, NOX inhibitor project, primary screen (AID 1159). Note: test concentration not given here. The following applies: 45 min, higher = more signal, called active from +8 up or from −8 down.
Assay [9] deals with NADPH oxidase 4 (Homo sapiens) (UniProt Q9NPH5). In words: compounds shifting NOX4 Amplex Red fluorescence – cell-based, HEK293-NOX4, tetracycline-induced, NOX inhibitor project, primary screen (AID 1160). Conditions: HEK293-NOX4, Amplex Red H2O2 fluorescence, 45 min; higher = more signal, called active from +8 up or from −8 down.
Assay [10] concerns the target NADPH oxidase 5 (Homo sapiens) (UniProt Q96PH1). Kind of assay: compounds shifting NOX5 Amplex Red fluorescence – cell-based, HEK293-NOX5, NOX inhibitor project, primary screen (AID 1161). Conditions: HEK293-NOX5, ionomycin, 45 min, higher = more signal.
Assay [11] in a line: compound effects on lung adenocarcinoma cell viability – A549, calcein-AM fluorescence, 48 h, basal, profiling panel (AID 1162). Note: test concentration not given here. Conditions: higher = more signal.
Assay [12] in a line: compound effects on differentiated 3T3-L1 adipocyte viability – cell-based, 3T3-L1 adipocytes, calcein-AM fluorescence, 48 h, basal, profiling panel (AID 1163). Note: test concentration not given here. The following applies: 3T3-L1 adipocytes viability, higher = more signal.
Assay [13] in a line: compound effects on hepatocellular carcinoma cell viability – HepG2, calcein-AM fluorescence, 48 h, basal, profiling panel (AID 1164). Note: test concentration not given here. The following applies: higher = more signal.
Assay [14] is described as follows: compound effects on multiple myeloma cell viability – MM1S, calcein-AM fluorescence, 48 h, basal, profiling panel (AID 1165).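 Note: viability of MM1S multiple myeloma cells under basal unstimulated conditions; test concentration not given here.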 The following applies: higher = more signal.
Assay [15] in a line: calcein-AM signal in unstimulated myeloma cells – cell-based, calcein-AM fluorescence, 48 h, PK04 Diversity Set, profiling panel (AID 1166).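 Note: cells grown under basal conditions without added stimulus; test concentration not given here.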 The following applies: RPMI8226 myeloma viability, higher = more signal.
The nature of assay [16]: JC-1 mitochondrial signal, unstimulated HepG2 cells – cell-based, JC-1 fluorescence, 24 h, 100 nL compound, profiling panel (AID 1167). Note: test concentration not given here. Conditions: HepG2 mitochondrial potential, higher = more signal.
Assay [17] in a line: JC-1 mitochondrial signal, unstimulated adipocytes – cell-based, JC-1 fluorescence, 3T3-L1 adipocytes, 24 h, 100 nL compound, profiling panel (AID 1168). Note: test concentration not given here. The following applies: JC-1 mitochondrial fluorescence, higher = more signal, called active from +8 up or from −8 down.
Assay [18] can be described thus: JC-1 mitochondrial signal, unstimulated myeloma cells – cell-based, JC-1 fluorescence, RPMI8226, 24 h, 100 nL compound, profiling panel (AID 1169). Note: test concentration not given here. Conditions: JC-1 mitochondrial potential fluorescence, higher = more signal.
Assay [19] can be described thus: JC-1 mitochondrial signal, unstimulated MM1S myeloma – cell-based, JC-1 fluorescence, 24 h, 100 nL compound, profiling panel (AID 1170). Note: test concentration not given here. Conditions: MM1S mitochondrial potential, higher = more signal.
Assay [20] is described as follows: resazurin metabolic signal in A549 cells – cell-based, resazurin fluorescence, 24 h, PK04 Diversity Set, profiling panel (AID 1171). Note: test concentration not given here. Conditions: A549 viability, higher = more signal, called active from +8 up or from −8 down.

Calls of active or inactive are those of the source.

Sequence of NADPH oxidase 4 (Homo sapiens) (Q9NPH5 whole entry, looked up): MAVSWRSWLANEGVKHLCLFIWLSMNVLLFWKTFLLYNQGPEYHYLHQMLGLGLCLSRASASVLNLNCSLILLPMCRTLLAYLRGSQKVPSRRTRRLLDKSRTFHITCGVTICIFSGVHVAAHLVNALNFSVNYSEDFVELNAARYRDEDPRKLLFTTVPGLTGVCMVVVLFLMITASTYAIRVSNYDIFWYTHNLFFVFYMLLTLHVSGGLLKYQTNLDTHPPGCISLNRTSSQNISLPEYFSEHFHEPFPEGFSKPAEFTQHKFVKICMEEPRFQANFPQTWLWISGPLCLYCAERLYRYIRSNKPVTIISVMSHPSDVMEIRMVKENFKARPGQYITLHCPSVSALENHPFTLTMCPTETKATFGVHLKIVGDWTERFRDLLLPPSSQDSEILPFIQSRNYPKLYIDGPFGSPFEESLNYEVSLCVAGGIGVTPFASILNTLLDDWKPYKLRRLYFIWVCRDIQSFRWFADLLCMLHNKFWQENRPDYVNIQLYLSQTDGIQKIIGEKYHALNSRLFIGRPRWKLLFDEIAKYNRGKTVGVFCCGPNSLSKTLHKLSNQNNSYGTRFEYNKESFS
Sequence of NADPH oxidase 5 (Homo sapiens) (Q96PH1 whole entry, looked up): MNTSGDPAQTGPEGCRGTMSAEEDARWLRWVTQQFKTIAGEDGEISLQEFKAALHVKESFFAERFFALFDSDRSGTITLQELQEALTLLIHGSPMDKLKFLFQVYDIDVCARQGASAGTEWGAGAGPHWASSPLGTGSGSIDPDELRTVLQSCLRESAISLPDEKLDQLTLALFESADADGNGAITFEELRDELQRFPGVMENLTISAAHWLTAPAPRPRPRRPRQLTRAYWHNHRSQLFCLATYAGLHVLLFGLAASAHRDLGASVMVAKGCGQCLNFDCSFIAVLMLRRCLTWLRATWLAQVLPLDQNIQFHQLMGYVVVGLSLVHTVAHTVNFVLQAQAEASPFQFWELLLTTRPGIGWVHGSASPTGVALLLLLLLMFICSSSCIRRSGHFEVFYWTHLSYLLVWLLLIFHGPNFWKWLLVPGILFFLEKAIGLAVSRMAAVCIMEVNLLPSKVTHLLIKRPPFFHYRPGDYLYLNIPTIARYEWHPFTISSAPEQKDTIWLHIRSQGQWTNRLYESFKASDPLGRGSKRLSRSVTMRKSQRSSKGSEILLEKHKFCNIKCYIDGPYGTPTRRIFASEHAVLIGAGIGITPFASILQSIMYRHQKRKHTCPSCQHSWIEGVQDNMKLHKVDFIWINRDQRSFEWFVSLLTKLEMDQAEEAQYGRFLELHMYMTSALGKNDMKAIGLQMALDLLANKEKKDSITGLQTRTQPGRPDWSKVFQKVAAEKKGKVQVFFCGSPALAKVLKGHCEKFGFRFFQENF
Sequence of NADPH oxidase 2 (Homo sapiens) (P04839 whole entry, looked up): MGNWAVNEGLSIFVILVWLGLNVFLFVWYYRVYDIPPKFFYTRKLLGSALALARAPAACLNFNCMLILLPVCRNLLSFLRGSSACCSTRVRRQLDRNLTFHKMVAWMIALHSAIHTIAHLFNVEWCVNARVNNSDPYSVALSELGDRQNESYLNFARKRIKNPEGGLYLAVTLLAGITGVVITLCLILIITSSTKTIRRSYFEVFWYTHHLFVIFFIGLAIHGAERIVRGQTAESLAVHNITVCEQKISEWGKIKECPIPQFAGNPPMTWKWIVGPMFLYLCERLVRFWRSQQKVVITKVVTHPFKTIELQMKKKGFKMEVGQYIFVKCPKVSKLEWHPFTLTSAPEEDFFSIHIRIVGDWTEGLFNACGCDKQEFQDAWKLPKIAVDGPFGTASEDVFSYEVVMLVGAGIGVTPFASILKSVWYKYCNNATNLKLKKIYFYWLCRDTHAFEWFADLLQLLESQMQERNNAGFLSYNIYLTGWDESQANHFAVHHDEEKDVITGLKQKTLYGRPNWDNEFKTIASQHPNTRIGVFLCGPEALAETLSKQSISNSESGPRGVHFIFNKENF

`COC(=O)CC=C[C@@H](C)[C@@H]1C=C[C@H](O)[C@@H](CO)O1`: the z-score in assay [1] was 0.372 (inactive); in assay [3], 0.0339 (inactive); in assay [4], 0.447 (inactive); in assay [5], -0.27 (inactive); in [6] it was -0.0707 (inactive); in [7] it was 0.338. Also, the z-score in assay [8] is 0.418 (inactive); in [9], -0.23 (inactive); in assay [10], 0.576; in assay [11], -0.864; in [12] it was -1.02; in assay [13], -0.008. Further, the z-score was 0.667 in assay [14]; -0.932 in assay [15]; 0.295 in [16]; -0.875 (inactive) in assay [17]; -0.229 in assay [18]; -0.433 in [19]. Further, in assay [20], the z-score was -0.554 (inactive). Also, the composite z-score in [2] is -0.472.
With `CCOC(=O)[C@H](CC(C)C)NC(=O)CCC1CC(OC(=O)NCCc2ccc(F)cc2)CC2(CCCC(COC(=O)NCCC(C)C)O2)O1` (stereo not given in full), the z-score in assay [1] was -1.14 (inactive); in [3] it was 6.28 (inactive); in assay [4] it was 0.267 (inactive); in assay [5], 0.0542 (inactive); in [6], 0.0517 (inactive); in assay [7], -0.326. Moreover, the z-score in assay [8] is 1.26 (inactive); in [9], -1.27 (inactive); in assay [10] it was -0.8; in assay [11] it was -0.646; in assay [12], 0.174; in [13], 0.0995. The z-score is 0.773 in assay [14]; -0.479 in assay [15]; -0.488 in assay [16]; 0.152 (inactive) in assay [17]; 0.248 in assay [18]; -0.00687 in [19]. Also, the z-score in assay [20] was 0.0692 (inactive). The same molecule gave a composite z-score in assay [2] of 0.0451.
For `CCOC(=O)[C@H](CC(C)C)NC(=O)CCC1CC(OC(=O)NCCc2ccc(F)cc2)CC2(CCCC(COC(=O)NCCc3ccccc3OC)O2)O1` (stereo not given in full), the z-score is -0.501 (inactive) in assay [1]; -1.58 (inactive) in assay [3]; -0.344 (inactive) in [4]; -0.17 (inactive) in assay [5]; -0.142 (inactive) in assay [6]; -0.0491 in assay [7]. Further, the z-score was 0.00967 (inactive) in assay [8]; 0.15 (inactive) in [9]; -0.0222 in assay [10]; 0.239 in assay [11]; -0.227 in assay [12]; -0.204 in assay [13]. The z-score in [14] is -1.35; in [15], -1.41; in [16], 0.481; in assay [17], 0.293 (inactive); in assay [18] it was -0.106; in assay [19] it was -0.878. Further, the z-score in [20] was -0.311 (inactive). In assay [2], this molecule showed a composite z-score of -0.0603.
Consider `C#CCCCON=C1C[C@@H](O)[C@@H](O)[C@@H]2[C@@H]3C(=O)N(c4ccc(F)cc4F)C(=O)[C@@H]3CC[C@H]12`, for which the z-score in [1] was -1.41 (inactive); in assay [3], 1.04 (inactive); in [4], -1.22 (inactive); in assay [5], 1.13 (inactive); in assay [6], -1.41 (inactive); in assay [7], 0.27. For the same molecule, the z-score in assay [8] was -0.76 (inactive); in [9] it was 0.615 (inactive); in assay [10] it was 0.306; in assay [11], 1.14; in assay [12] it was -0.0377; in [13] it was -0.123. Further, the z-score in assay [14] was 0.324; in [15], 0.116; in assay [16] it was 0.769; in [17], -0.229 (inactive); in [18] it was -0.0797; in [19] it was -1.25. Further, the z-score in [20] is 0.705 (inactive). The composite z-score in assay [2] was -0.193.
Consider `COc1ccc(COC(=O)NN=C2C[C@@H](O)[C@@H](O)[C@@H]3[C@@H]4C(=O)N(c5ccc(F)cc5F)C(=O)[C@@H]4CC[C@H]23)cc1`, for which the z-score is -0.544 (inactive) in assay [1]; 30.2 (active) in assay [3]; 4.98 (inactive) in assay [4]; 2.52 (inactive) in [5]; 1.24 (inactive) in assay [6]; -0.434 in [7]. In addition, the z-score is -0.407 (inactive) in assay [8]; -0.481 (inactive) in assay [9]; -0.876 in assay [10]; 0.0819 in assay [11]; 0.232 in [12]; -1.01 in assay [13]. Further, the z-score is 0.698 in assay [14]; -0.887 in [15]; 0.361 in [16]; -0.982 (inactive) in assay [17]; -0.112 in [18]; -1.07 in [19]. The z-score in assay [20] was 0.764 (inactive). In assay [2], this molecule came in with a composite z-score of 0.545.
